About 83,000 compounds went through this panel and 20% of them were active in at least one assay; those are over-represented in the sample as a whole.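 Step 1: grow cells in 96-well plates. Step 2: add test compound at a single concentration. Step 3: incubate 48 h. Step 4: record percent growth.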 Activity calls are given as the source filed them. How the source made its calls: active means growth percent below 10; inactive means the rest.
Assays:
Assay in all cases: NCI-60 one-dose screen, 48 h (100 = growth as untreated, 0 = no growth, -100 = all killed)
Details in all cases: 10 µM unless noted
NCI-H23 lung = tested on: NCI-H23 lung
NCI-H226 lung = tested on: NCI-H226 lung
HOP-62 NSCLC = tested on: HOP-62 NSCLC
NCI-H460 lung = tested on: NCI-H460 lung
HOP-92 NSCLC = tested on: HOP-92 NSCLC
NCI-H522 lung = tested on: NCI-H522 lung
A549/ATCC NSCLC = tested on: A549/ATCC NSCLC
786-0 renal = tested on: 786-0 renal
COLO 205 colon = tested on: COLO 205 colon
NCI-H322M lung = tested on: NCI-H322M lung

Measured: growth

c1ccc(-c2n(Cc3ccc4ccccc4n3)cc[n+]2Cc2ccc3ccccc3n2)cc1
inactive: NCI-H23 lung 22.9% | NCI-H226 lung 36.2% | HOP-62 NSCLC 74.3% | NCI-H460 lung 41.6% | NCI-H522 lung 16.2% | A549/ATCC NSCLC 73.3% | 786-0 renal 77.7%
active: HOP-92 NSCLC -6.03% | COLO 205 colon -49.3%

OCCNc1nc(NCCO)nc(Nc2ccc(C3=NN(c4cc(Cl)cc(Cl)c4)C(c4ccc(C(F)(F)F)cc4)C3)cc2)n1 (configuration not stated)
inactive: NCI-H23 lung 56.6% | NCI-H226 lung 80.2% | HOP-62 NSCLC 32.5% | NCI-H460 lung 14.8% | HOP-92 NSCLC 65.8% | NCI-H522 lung 61.2% | A549/ATCC NSCLC 32.9% | COLO 205 colon 25.3%
active: 786-0 renal 2.27%

COc1ccc2[nH]c(=O)c(/C=C/C(=O)/C=C/c3ccc(O)c(OC)c3)cc2c1
active: 786-0 renal -42.7%
inactive: NCI-H226 lung 36.8% | NCI-H322M lung 78.8% | HOP-62 NSCLC 85% | NCI-H460 lung 20.1% | HOP-92 NSCLC 98.3% | NCI-H522 lung 29% | A549/ATCC NSCLC 22.6% | COLO 205 colon 29.6%

COc1ccc(NC(=O)c2ccc(Nc3ncnc4[nH]c(C)c(C)c34)cc2)cc1
inactive: NCI-H23 lung 102% | NCI-H226 lung 106% | HOP-62 NSCLC 108% | NCI-H460 lung 98.4% | HOP-92 NSCLC 111% | NCI-H522 lung 97.4% | A549/ATCC NSCLC 94.8% | 786-0 renal 101% | COLO 205 colon 115%

C=CCn1c(SCC(=O)Nc2ccc(C(=O)/C=C/c3cc(OC)c(OC)c(OC)c3)cc2)nnc1-c1ccccc1
inactive: NCI-H23 lung 93% | NCI-H226 lung 88.5% | HOP-62 NSCLC 117% | NCI-H460 lung 89.8% | HOP-92 NSCLC 150% | NCI-H522 lung 82.8% | A549/ATCC NSCLC 85.1% | 786-0 renal 93.1% | COLO 205 colon 101%

CN1CCN(/C=C2\CC(C(=O)NCc3ccc(Cl)cc3Cl)NC2=O)CC1 (configuration not stated)
inactive: NCI-H23 lung 99.5% | NCI-H226 lung 85.7% | HOP-62 NSCLC 108% | NCI-H460 lung 104% | HOP-92 NSCLC 98.8% | NCI-H522 lung 98.3% | A549/ATCC NSCLC 94.2% | 786-0 renal 116% | COLO 205 colon 116%

CCOC(=O)c1c(-c2ccc(O)cc2)c(C#N)c2c(C#N)c(N)nn2c1N
inactive: NCI-H23 lung 72.6% | NCI-H226 lung 69.3% | HOP-62 NSCLC 66.6% | NCI-H460 lung 74.3% | HOP-92 NSCLC 41.7% | NCI-H522 lung 39.2% | A549/ATCC NSCLC 80.7% | 786-0 renal 93% | COLO 205 colon 74.6%

COc1cc([C@H](C)c2ccc3ccccc3c2)cc(OC)c1OC
inactive: NCI-H23 lung 30.1% | NCI-H226 lung 68.2% | HOP-62 NSCLC 36.7% | HOP-92 NSCLC 66.3% | NCI-H522 lung 10.1% | A549/ATCC NSCLC 24.6% | 786-0 renal 39.6%
active: NCI-H460 lung 8.84% | COLO 205 colon -3.69%

CCOC(=O)c1sc(/N=C2\NC(=O)/C(=C/c3ccc(N4CCN(C)CC4)cc3)S2)nc1C
inactive: NCI-H23 lung 99.3% | NCI-H226 lung 99.7% | HOP-62 NSCLC 105% | NCI-H460 lung 109% | HOP-92 NSCLC 108% | NCI-H522 lung 77.4% | A549/ATCC NSCLC 89.6% | 786-0 renal 87% | COLO 205 colon 109%

COc1ccc(/C=C/C(=O)C(CC2CCC2)C(=O)/C=C/c2ccc(OC)c(OC)c2)cc1OC
active: NCI-H23 lung 3.1% | NCI-H226 lung -0.278% | HOP-62 NSCLC -39% | NCI-H460 lung -30.3% | HOP-92 NSCLC -5.24% | NCI-H522 lung -38.2% | A549/ATCC NSCLC -47% | 786-0 renal -44.6% | COLO 205 colon -53.7%

C=C1C(=O)O[C@H]2[C@H]1CC/C(COC(=O)CCCCC(=O)OC/C1=C/CC[C@@]3(C)O[C@H]3[C@H]3OC(=O)C(=C)[C@@H]3CC1)=C\CC[C@@]1(C)O[C@@H]21
active: NCI-H522 lung -36.9% | COLO 205 colon -18.9%
inactive: NCI-H23 lung 65.2% | NCI-H226 lung 75.3% | HOP-62 NSCLC 86.8% | NCI-H460 lung 99.3% | HOP-92 NSCLC 61.1% | A549/ATCC NSCLC 94.9% | 786-0 renal 68%

COc1cc2nc3c(=O)n(-c4ccc(C#N)cc4)cnn3c(=O)c2cc1OC
inactive: NCI-H23 lung 98.3% | NCI-H226 lung 95.1% | HOP-62 NSCLC 102% | NCI-H460 lung 104% | HOP-92 NSCLC 103% | NCI-H522 lung 82.1% | A549/ATCC NSCLC 106% | 786-0 renal 103% | COLO 205 colon 94.3%

C#CCN1C(=O)c2ccccc2N(CC#C)C12CCN(Cc1cn(CC(=O)Nc3ccccc3C(N)=O)nn1)CC2
inactive: NCI-H23 lung 78.4% | NCI-H226 lung 83.2% | HOP-62 NSCLC 104% | NCI-H460 lung 89.7% | HOP-92 NSCLC 107% | NCI-H522 lung 67.7% | A549/ATCC NSCLC 92.3% | 786-0 renal 81.1% | COLO 205 colon 99.9%

Reference: PubChem BioAssay (NCI)
